High-throughput results as filed in PubChem.
Only some compounds are listed: those with a hit (about 3.4% of all), similar ones and a draw of the others.
RE007 growth inh: less growth of the S. pombe RE007 Vpr strain; Potency, µM (doses to about 92.2 µM), inactives show top-dose activity change, negative = less growth, most hits filed as inhibitors; S. pombe RE007 Vpr strain, BacTiter-Glo ATP luminescence, 24 h; AID 651644; hit rate 0.21% among 360,000; active means well fitted falling curve with a large enough effect; inconclusive means small, poorly fitted or top-dose-only effect; inactive means no such curve, though single readings can be large or run the other way; further: nearly all actives have a fitted effect of over 50% in size
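Fission yeast RE007 carrying one integrated HIV-1 vpr copy, seeded at OD 0.01 in PMG+AL medium with 23 nL pinned compound. Grown 24 h at 30 degrees; viability read by BacTiter-Glo luminescence after 5 min.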
Sm TGR block: S. mansoni TGR enzyme inhibition; Q962Y6; purified TGR, DTNB reduction, TNB absorbance 405 nm; Potency, µM (highest dose often 114 µM), inactives show at the top dose activity change, negative = inhibition, most hits filed as inhibitors; hit rate 3% among 360,000; further: nearly all actives have a fitted effect of over 60% in size
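TGR 20 nM + NADPH 100 uM (dispensed conc.), cpd preinc 15 min RT; start with NADPH (500 uM addition) then DTNB (15 mM addition). Kinetic TNB absorbance, 405 nm filter. Four-parameter Hill fit across titration.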
Giardia FBPA inh: inhibitors of Giardia lamblia fructose-1,6-bisphosphate aldolase; A8B2U2; purified Giardia FBPA; Potency, µM (top dose mostly 59.6 µM), for the others: top-dose activity, negative = inhibition, hits mostly inhibitors; hit rate 0.71% among 290,000; further: nearly all actives have a fitted effect of over 55% in size
Target sequence (A8B2U2 whole entry, looked up): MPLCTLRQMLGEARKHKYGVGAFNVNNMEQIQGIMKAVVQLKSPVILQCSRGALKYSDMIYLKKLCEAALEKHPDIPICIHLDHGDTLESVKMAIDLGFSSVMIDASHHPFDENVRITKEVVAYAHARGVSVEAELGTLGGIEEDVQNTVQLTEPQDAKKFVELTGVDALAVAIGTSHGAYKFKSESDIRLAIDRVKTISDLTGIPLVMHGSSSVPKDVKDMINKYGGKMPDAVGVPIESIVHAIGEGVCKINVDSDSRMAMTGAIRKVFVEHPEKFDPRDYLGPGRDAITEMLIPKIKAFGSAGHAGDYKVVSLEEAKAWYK
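Giardia FBPA (40 nM reagent) was preincubated 10 min at RT with compound (up to 57.5 uM final), then substrate plus GAPDH/TPI/NAD/arsenate coupling system with diaphorase/resazurin was added; resorufin fluorescence (525/598 nm) was read after 20 min.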
AmpC inh detg: AmpC beta-lactamase inhibition with detergent present; P00811; AmpC hydrolysis of nitrocefin, absorbance 480 nm, 0.01% Triton; Potency, µM (top dose mostly 114 µM), without a hit: at the top dose activity change, negative = inhibition, hits mostly inhibitors; hit rate 0.041% among 370,000; AID 485294;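 further: 0% = no-compound wells and -100% = no-enzyme wells; nearly all actives have a fitted effect of over 25% in size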
Target sequence (P00811 whole entry, looked up): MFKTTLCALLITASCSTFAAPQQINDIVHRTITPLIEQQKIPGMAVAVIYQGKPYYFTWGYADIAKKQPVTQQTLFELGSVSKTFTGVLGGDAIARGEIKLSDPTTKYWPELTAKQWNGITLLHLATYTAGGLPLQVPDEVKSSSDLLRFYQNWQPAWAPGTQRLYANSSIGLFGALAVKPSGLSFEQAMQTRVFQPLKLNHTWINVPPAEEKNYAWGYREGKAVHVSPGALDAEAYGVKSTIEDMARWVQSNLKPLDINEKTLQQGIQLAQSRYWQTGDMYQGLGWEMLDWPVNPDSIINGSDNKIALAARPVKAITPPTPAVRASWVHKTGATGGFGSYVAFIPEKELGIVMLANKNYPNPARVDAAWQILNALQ
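AmpC (5.3 nM in the dispensed reagent) in 20 mM phosphate pH 7.0 with 0.01% (detergent screen) or 0.0001% Triton X-100 was preincubated with compounds for 15 min at room temperature. Nitrocefin was then added from an 800 uM solution, and hydrolysis was followed at 480 nm.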
AmpC no deterg: blocks E. coli AmpC beta-lactamase in detergent-free assay | P00811 | AmpC nitrocefin hydrolysis, absorbance 480 nm, 0.0001% Triton | Potency, µM (titrated, usually from 57.1 µM), for the others: at the highest dose activity change, negative = inhibition, actives largely listed as inhibitors | hit rate 0.52% among 330,000;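 further: plate controls were no compound for no effect and no enzyme for full effect; nearly all actives have a fitted effect of over 20% in size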
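AmpC (5.3 nM in the dispensed reagent) in 20 mM phosphate pH 7.0 with 0.01% (detergent screen) or 0.0001% Triton X-100 was preincubated with compounds for 15 min at room temperature. Nitrocefin was then added from an 800 uM solution, and hydrolysis was followed at 480 nm.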
The depositor's hits bear a star; ? = inconclusive; / = no result shown; [ ] = dose if it differs, or a comment. Unless noted, the call rests on the fitted dose curve; in most records, active means well fitted curve in the direction sought with a large enough effect; inconclusive means small, poorly fitted or top-dose-only effect, or another doubt; inactive means no such curve, though single readings can be large; an effect the other way counts as inactive or inconclusive. Unless noted, on the % scale 0 is the no-effect control and ±100 the full control effect; potency means the concentration at half of the fitted maximal effect.

SMILES	RE007 growth inh	Sm TGR block	Giardia FBPA inh	AmpC inh detg	AmpC no deterg
COc1ccc(OC)c(N(CC(=O)N2CCCCC2)S(=O)(=O)c2ccc(OC)c(OC)c2)c1	-5%	-1%	4%	1%	73%
C=CCN1N=C(/C=C/c2ccccc2)CCC1=O	9%	10%	6%	3%	1%
CCOC(=O)c1c(/N=C/c2c(O)n(-c3cccc(C)c3)c(=O)[nH]c2=O)sc2c1CCCC2	-18%	89µM*	-6%	?	-13%
CCOc1ccc(NC(=O)CN(C)c2ccc(S(=O)(=O)N3CCOCC3)cn2)cc1OCC	-15%	4%	-11%	4%	-8%
O=C(N/N=C/c1ccc([N+](=O)[O-])o1)c1ccccc1NS(=O)(=O)c1cccs1	?	28µM*	-19%	0%	-36%
N#CCCNCC1(c2ccccc2)CCCC1	-11%	-3%	-23%	?	-11%
O=C(Nn1c(C2CCCCC2)nc2ccccc2c1=O)c1cc(Cl)ccc1[N+](=O)[O-]	-5%	2%	0%	4%	-12%
CN(Cc1cc(=O)n2ccsc2n1)C1CCCCC1	11%	32µM*	-17%	0%	-31%
Cc1c(CNCCc2ccc(Cl)cc2)c(C(=O)O)c(C)n1-c1ccccc1	-13%	11µM*	6%	3%	50%
CC(=O)NCc1ccc(C(=O)CCl)cc1	-2%	11µM*	-6%	?	-7%
O=C1c2ccccc2C(=O)N1Cc1nc2ccccc2c(=O)n1CCCN1CCOCC1	-2%	35µM*	14%	-6%	3%
Nc1ccc(C(=O)Nc2cccc3ncccc23)cc1	15%	1%	-11%	3%	-3%
O=C(CCC1CCCCC1)NCCN1C2=NC[C@H](Cc3ccc(O)cc3)N2C[C@H]1Cc1ccc(O)cc1	-11%	35µM*	-9%	-10%	-15%
Cc1ccc(O)c(C2=NNC(O)(C(F)(F)F)C2)c1 (centres undefined)	0%	2%	-7%	0%	-11%
CC(=O)NCCNc1nc2cc(-c3ccccc3CO)sc2c(=O)n1C	28µM*	/	/	/	/
CCCCCCC(=O)Nc1ccc(C(=O)N2CCCC2)cc1	14%	-12%	0%	0%	19%
O=C1c2cccc(O)c2C(=O)c2c(O)cccc21	/	-16%	-18%	-6%	-19%
Cc1ccc(Cn2c(-c3ccccc3)nc3ccccc32)cc1	/	8%	/	14%	/
O=C(NCC1CCCO1)c1cc(S(=O)(=O)N2CCCC2)c(Cl)cc1Cl (centres undefined)	-7%	1%	3%	5%	7%
Cc1ccc(/C=C/C(=O)Nc2ccc(Oc3ccccc3)cc2)o1	-9%	18µM*	-17%	-9%	-56%
Cc1ccnc(NC(=O)Cc2c(F)cccc2Cl)c1	4%	6%	6%	2%	-14%
CC(=O)c1cccc(S(=O)(=O)Nc2cc(C(F)(F)F)ccc2N2CCOCC2)c1	15%	-13%	/	2%	74%
CCOC(=O)C1=C(COC(=O)/C=C/c2ccc(C)o2)NC(=O)NC1C (centres undefined)	-8%	22µM*	/	-7%	-4%
CC(=O)NC(=O)NC1OC(=O)C(Cl)=C1Cl (centres undefined)	-6%	3.5µM*	-6%	?	-9%
COC(Cn1c2c(c3cc(C)ccc31)CCCC2NCc1ccccc1)OC (centres undefined)	-4%	4µM*	-7%	0%	43%
SMILES	RE007 growth inh	Sm TGR block	Giardia FBPA inh	AmpC inh detg	AmpC no deterg
COc1ccc(C2N(c3ccc(OC)cc3)C(=S)N3CCCN23)cc1 (centres undefined)	-9%	2%	8%	-14%	-18%
CC(=O)N[C@@H](Cc1c[nH]c2ccccc12)C(=O)OCC(=O)NCc1ccc2c(c1)OCO2	-14%	7%	4%	9%	-4%[11.4 µM]
CCOc1ccc(S(=O)(=O)NCCC(=O)NCCc2ccc(OCC)c(OCC)c2)cc1	-10%	3.2µM*	/	3%	?
COc1ccc(C(=O)CSc2nnc(-c3ccccn3)n2Cc2ccco2)cc1	-12%	50µM*	-11%	?	72%
CCN(CC(=O)NCc1ccc(F)cc1)C(=O)/C=C/c1ccco1	13%	20µM*	0%	5%	-14%
O=C1C2CC=C(Cl)CC2C(=O)N1CC1Cc2ccccc2CO1 (centres undefined)	1%	45µM*	?	-8%	-31%
O=C(NCc1ccc(F)cc1)c1cc(-c2ccccn2)nc2ccc(S(=O)(=O)N3CCOCC3)cc12	-13%	/	/	/	/
C=CCn1c(SCc2nc3ccccc3nc2C)nnc1-c1ccoc1C	11%	45µM*	-14%	-4%	106%
CCOC(=O)N1CCN(C(=O)c2ccc(CS(=O)Cc3ccc(C)cc3)o2)CC1 (centres undefined)	22%	40µM*	/	0%	31%
CS(=O)(=O)N(CC(=O)N1CCOCC1)c1ccc2c(c1)OCO2	4%	5%	3%	?	-3%
CC(C(=O)Nc1ccccc1)c1ccc(-c2ccccc2)c(F)c1 (centres undefined)	2%	-16%	0%	?	11µM*
N#CCO/N=C/C(=O)Nc1ccc(F)cc1F	-13%	/	1%	2%	-22%
C=CCSc1nc2sc(C)c(C)c2c(=O)n1CC=C	-15%	16µM*	11%	-7%	-23%
Cc1ccc(C2=NN(C(=O)c3cccs3)C(c3ccccc3O)C2)cc1 (centres undefined)	4%	/	6%	-4%	7.9µM*
COc1ccc(S(=O)(=O)N2CCOC2CNC(=O)C(=O)NCc2cccnc2)cc1OC (centres undefined)	2%	-5%	3%	-1%	1%
COc1ccccc1CNC(=O)CS(=O)Cc1nc(-c2ccc(OC)c(OC)c2)oc1C (centres undefined)	9%	?	3%	-1%	90%
COc1ccc(-n2c3c(cc(C(=O)NC4CCSC4=O)c2=O)C(=O)CC(C)(C)C3)cc1 (centres undefined)	-6%	-4%	-1%	?	24%
CCO[C@H]1OC(C(=O)NC2CC2)=C[C@@H](C2CCCCC2)[C@@H]1CCCO	7%	15%	8%	3%	90%
O=C(CN(CCc1ccccc1)C(=O)c1csnn1)NCc1ccc(F)cc1	5%	6%	12%	-5%	-2%
